The nature of assay [1]: ATG_GLI_CIS: Attagene CIS-FACTORIAL HepG2 Assay for human Zinc Finger Protein GLI1 (AID 2282945). To be noted: HepG2, Attagene cis-factorial reporter mRNA, GLI element; actives raise or lower the signal. In outline:
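Bidirectional curve fits relative to DMSO, using reporter mRNA levels from RT-PCR plus capillary electrophoresis. Cells were HepG2 transiently carrying cis-regulated reporter constructs, harvested 24 h after dosing.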

Assay [2] concerns the target Bile acid receptor (Homo sapiens) (UniProt Q96RI1). In words: ATG_IR1_CIS: Attagene CIS-FACTORIAL HepG2 Assay for human Nuclear Receptor Subfamily 1 Group H Member 4 (NR1H4), IR1 submotif (AID 2282946). As to conditions: IR1 reporter transcription, actives raise or lower the signal. The method in brief:
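HepG2 cells transiently transfected with multiplexed cis-element reporter units read endogenous transcription factor activity. After 24 h compound exposure, reporter mRNA was quantified by RT-PCR, fluorescent labelling, HpaI digestion and capillary electrophoresis; bidirectional fitting versus DMSO baseline.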

Assay [3] can be described thus: ATG_M_32_CIS: Attagene CIS-FACTORIAL HepG2 Assay for M32 Transcription Factor (Internal Marker) (AID 2282949).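 Note: background control marker of the multiplexed CIS panel rather than a real target.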 As to conditions: HepG2 Attagene cis-factorial M32 reporter, mRNA; actives raise or lower the signal. In outline: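 Transient MRTU transfection of HepG2; 24 h compound treatment; TriZol RNA, oligo(dT) RT, reporter PCR, 6-FAM primer extension, HpaI cut, CE. Gain/loss of signal vs DMSO.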

A short description of assay [4]: ATG_M_06_CIS: Attagene CIS-FACTORIAL HepG2 Assay for M06 Transcription Factor (Internal Marker) (AID 2282950). To be noted: HepG2 Attagene CIS-FACTORIAL M06 internal marker reporter; actives raise or lower the signal. In outline: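 Cells (HepG2, transiently carrying cis-driven reporter units) receive chemical for 24 h before RNA isolation. Reporter cDNA is PCR-amplified, FAM-labelled by primer extension, HpaI-digested and sized on a capillary analyser.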

For assay [5], the target named is Hypoxia-inducible factor 1-alpha (Homo sapiens) (UniProt Q16665). In words: ATG_HIF1a_CIS: Attagene CIS-FACTORIAL HepG2 Assay for human Hypoxia Inducible Factor 1 (HIF1A) (AID 2282951). As to conditions: HepG2 Attagene cis-factorial HIF1a reporter transcription; actives raise or lower the signal. In outline:
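HepG2 cells transiently transfected with multiplexed cis-promoter reporter units; reporter mRNA read 24 h after dosing by RT-PCR, 6-FAM primer-extension labelling, HpaI digestion and capillary electrophoresis. Bidirectional fit versus DMSO baseline.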

The target of assay [6] is Hepatocyte nuclear factor 6 (Homo sapiens) (UniProt Q9UBC0). In words: ATG_HNF6_CIS: Attagene CIS-FACTORIAL HepG2 Assay for human Hepatocyte Nuclear Factor 6 (HNF6) (AID 2282952). To be noted: HepG2 Attagene cis-factorial HNF6 reporter transcription; actives raise or lower the signal. The method in brief: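 Readout: fluorescent reporter-transcript fragments resolved by capillary electrophoresis after RT-PCR, reflecting endogenous factor activity in transfected HepG2. Exposure 24 h. Gain or loss of signal fitted bidirectionally against DMSO.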

The target of assay [7] is Heat shock factor protein 1 (Homo sapiens) (UniProt Q00613). Nature of the assay: ATG_HSE_CIS: Attagene CIS-FACTORIAL HepG2 Assay for human Heat Shock Transcription Factor 1 (HSE) (AID 2282953). To be noted: HepG2 HSE cis-reporter, Attagene RNA transcription; actives raise or lower the signal. The method in brief:
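Liver-derived HepG2 cells carry transiently introduced multiple reporter units governed by cis promoters. Reporter RNA measured 24 h post-dose through reverse transcription, PCR amplification, fluorescent labelling and capillary electrophoresis, normalised to DMSO.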

Assay [8] in a line: ATG_MRE_CIS: Attagene CIS-FACTORIAL HepG2 Assay for human Metal Responsive Element (MRE) (AID 2282954). As to conditions: HepG2 MRE cis-reporter transcription, Attagene multiplex; actives raise or lower the signal. In outline: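 Multiplexed cis-reporter assay in human HepG2 liver cells, 24 h incubation with test chemical. Reporter transcripts measured by RT-PCR and capillary electrophoresis; values from bidirectional curve fitting versus DMSO.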

The nature of assay [9]: ATG_PBREM_CIS: Attagene CIS-FACTORIAL HepG2 Assay for human Phenobarbital-responsive Enhancer Module (PBREM) (AID 2282955). As to conditions: HepG2 PBREM cis-reporter, Attagene multiplexed transcription; actives raise or lower the signal. The method in brief:
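HepG2 cells transiently transfected with multiple cis-regulated reporter transcription units; endogenous factor activity at the PBREM element measured as reporter mRNA 24 h after dosing, via RT-PCR and capillary electrophoresis of fluorescent fragments; bidirectional fitting versus DMSO.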

The target of assay [10] is Paired box protein Pax-6 (Homo sapiens) (UniProt P26367). In words: ATG_Pax6_CIS: Attagene CIS-FACTORIAL HepG2 Assay for human Paired Box 6 (PAX6) (AID 2282956). As to conditions: HepG2 CIS-FACTORIAL PAX6 reporter transcription, RNA readout; actives raise or lower the signal. In outline: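 Values derive from bidirectional curve fitting of reporter mRNA signal relative to DMSO. HepG2 cells bearing transfected cis-regulated MRTUs were exposed for 24 h; transcripts were read by RT-PCR and capillary electrophoresis.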

A short description of assay [11]: ATG_PXRE_CIS: Attagene CIS-FACTORIAL HepG2 Assay for human Pregnane X Receptor Element (PXRE) (AID 2282957). As to conditions: HepG2 Attagene CIS-FACTORIAL PXRE reporter, mRNA; actives raise or lower the signal. In outline: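 Read-out: fluorescence of reporter-specific RT-PCR products resolved by capillary electrophoresis, fitted bidirectionally relative to DMSO. Human HepG2 liver cells carried transfected cis-promoter reporter units and were exposed to chemicals for 24 h.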

Assay [12] in a line: ATG_PPRE_CIS: Attagene CIS-FACTORIAL HepG2 Assay for human Peroxisome Proliferator-activated Response Element (PPRE) (AID 2282958). To be noted: HepG2 PPRE cis-element reporter, Attagene transcription factor profiling; actives raise or lower the signal. In outline: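 HepG2 cells transiently transfected with multiplexed cis-element reporter units measure endogenous transcription factor activity. After 24 h compound exposure, reporter mRNA is quantified by RT-PCR, 6-FAM labeling, HpaI digestion and capillary electrophoresis; bidirectional fits are made against DMSO baseline.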

Assay [13] in a line: ATG_RORE_CIS: Attagene CIS-FACTORIAL HepG2 Assay for human RAR-related Orphan Receptor Element (RORE) (AID 2282959). To be noted: HepG2 Attagene cis-factorial RORE reporter, mRNA; actives raise or lower the signal. In outline:
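HepG2 cells transiently transfected with multiple cis-element reporter transcription units, exposed to chemical for 24 h. Reporter mRNA quantified by RT-PCR, 6-FAM primer-extension labeling, HpaI digestion and capillary electrophoresis; bidirectional fit versus DMSO baseline.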

A short description of assay [14]: ATG_Sox_CIS: Attagene CIS-FACTORIAL HepG2 Assay for human SRY-box transcription factor (SOX) (AID 2282960). As to conditions: HepG2 Attagene cis-factorial SOX reporter, mRNA; actives raise or lower the signal. In outline:
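HepG2 cells transiently transfected with cis-element-driven multiple reporter transcription units, dosed 24 h; reporter mRNA measured by RT-PCR, FAM labelling, HpaI digestion and capillary electrophoresis. Bidirectional fit versus DMSO baseline.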

Assay [15] deals with Transcription factor Sp1 (Homo sapiens) (UniProt P08047). Nature of the assay: ATG_Sp1_CIS: Attagene CIS-FACTORIAL HepG2 Assay for human Specificity Protein 1 (Sp1) (AID 2282961). To be noted: HepG2 Sp1 cis-reporter transcription, actives raise or lower the signal. In outline:
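HepG2 cells transiently transfected with multiple reporter transcription units driven by cis-regulatory elements; Sp1-responsive reporter mRNA measured 24 h after dosing by RT-PCR and capillary electrophoresis fluorescence, fitted bidirectionally against DMSO baseline.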

Assay [16] in a line: ATG_SREBP_CIS: Attagene CIS-FACTORIAL HepG2 Assay for human Sterol Regulatory Element Binding (SREBP) (AID 2282962). To be noted: HepG2 Attagene cis-factorial SREBP reporter, mRNA; actives raise or lower the signal. In outline: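 Values derive from bidirectional curve fitting with DMSO as baseline. The underlying measurement is reporter mRNA from cis-element-regulated units in transiently transfected HepG2, quantified by RT-PCR and capillary electrophoresis after 24 h exposure.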

Assay [17] has as its target Signal transducer and activator of transcription 3 (Homo sapiens) (UniProt P40763). In words: ATG_STAT3_CIS: Attagene CIS-FACTORIAL HepG2 Assay for human Signal Transducer and Activator of Transcription 3 (STAT3) (AID 2282963). As to conditions: HepG2, Attagene cis-factorial STAT3 reporter transcription; actives raise or lower the signal. In outline:
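Cis-factorial format: endogenous transcription factors in HepG2 drive transfected reporter units. After 24 h treatment, reporter RNA was reverse-transcribed, amplified, FAM-labelled and HpaI-digested before CE analysis; activity scored in both directions against DMSO.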

The nature of assay [18]: ATG_TA_CIS: Attagene CIS-FACTORIAL HepG2 Assay for human TA Basal Promoter (AID 2282964). As to conditions: HepG2 Attagene CIS-factorial TA basal promoter reporter; actives raise or lower the signal. The method in brief:
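Background internal-marker endpoint from a 52-component HepG2 cis-reporter panel. Cells treated 24 h; reporter transcripts quantified via RT-PCR and CE fluorescence against DMSO baseline.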

A short description of assay [19]: ATG_GRE_CIS: Attagene CIS-FACTORIAL HepG2 Assay for human Glucocorticoid Response Elements (GRE) (AID 2282947). To be noted: HepG2 GRE cis-reporter, Attagene multiplex mRNA; actives raise or lower the signal. The method in brief: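 Multiplexed cis-reporter mRNA induction, HepG2, 24 h post-dose. RT-PCR, FAM-labelled, HpaI-digested amplicons by CE. Bidirectional fit vs DMSO.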

Assay [20] is described as follows: ATG_ISRE_CIS: Attagene CIS-FACTORIAL HepG2 Assay for human Interferon Regulatory Factor 1 (IRF1) binding to an Interferon-Stimulated Response Element (ISRE) (AID 2282948). To be noted: HepG2 ISRE cis-reporter (Attagene), mRNA transcription readout; actives raise or lower the signal. In outline: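 Signal reflects induction or loss of ISRE-linked reporter mRNA in transiently transfected HepG2 cells after a 24 h treatment, detected by fluorescent RT-PCR fragments on capillary electrophoresis and normalised to DMSO.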

Active and inactive are the calls of the source. Rule for the calls: active = hit-call score of the fitted dose curve at least 0.9, where 1 is the maximum; inactive = score below 0.9.

Usually AC50 stands for the concentration giving half of the maximal activity seen.

Chain of Hypoxia-inducible factor 1-alpha (Homo sapiens) (Q16665 whole entry, looked up): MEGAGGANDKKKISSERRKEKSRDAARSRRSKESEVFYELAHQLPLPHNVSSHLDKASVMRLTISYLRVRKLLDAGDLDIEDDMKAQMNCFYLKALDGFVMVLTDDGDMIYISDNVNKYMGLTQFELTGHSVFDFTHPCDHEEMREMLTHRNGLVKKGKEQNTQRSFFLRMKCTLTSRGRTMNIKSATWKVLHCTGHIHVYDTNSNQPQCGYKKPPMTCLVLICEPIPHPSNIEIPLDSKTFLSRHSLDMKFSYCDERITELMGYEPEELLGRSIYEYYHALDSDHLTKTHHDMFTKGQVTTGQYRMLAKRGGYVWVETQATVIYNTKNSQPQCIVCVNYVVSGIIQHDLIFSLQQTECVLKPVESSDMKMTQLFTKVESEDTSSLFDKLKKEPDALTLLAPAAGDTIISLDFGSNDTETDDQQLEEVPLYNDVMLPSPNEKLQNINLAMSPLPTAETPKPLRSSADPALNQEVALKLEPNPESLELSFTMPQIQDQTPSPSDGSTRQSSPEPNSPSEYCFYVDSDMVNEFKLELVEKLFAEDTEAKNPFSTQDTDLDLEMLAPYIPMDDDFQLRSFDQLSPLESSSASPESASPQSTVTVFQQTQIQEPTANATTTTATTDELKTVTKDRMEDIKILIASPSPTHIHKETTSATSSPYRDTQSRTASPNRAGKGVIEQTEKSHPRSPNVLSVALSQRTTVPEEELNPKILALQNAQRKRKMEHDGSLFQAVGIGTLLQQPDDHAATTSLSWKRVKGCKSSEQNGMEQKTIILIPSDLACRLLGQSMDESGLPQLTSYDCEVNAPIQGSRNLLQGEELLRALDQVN
Chain of Heat shock factor protein 1 (Homo sapiens) (Q00613 whole entry, looked up): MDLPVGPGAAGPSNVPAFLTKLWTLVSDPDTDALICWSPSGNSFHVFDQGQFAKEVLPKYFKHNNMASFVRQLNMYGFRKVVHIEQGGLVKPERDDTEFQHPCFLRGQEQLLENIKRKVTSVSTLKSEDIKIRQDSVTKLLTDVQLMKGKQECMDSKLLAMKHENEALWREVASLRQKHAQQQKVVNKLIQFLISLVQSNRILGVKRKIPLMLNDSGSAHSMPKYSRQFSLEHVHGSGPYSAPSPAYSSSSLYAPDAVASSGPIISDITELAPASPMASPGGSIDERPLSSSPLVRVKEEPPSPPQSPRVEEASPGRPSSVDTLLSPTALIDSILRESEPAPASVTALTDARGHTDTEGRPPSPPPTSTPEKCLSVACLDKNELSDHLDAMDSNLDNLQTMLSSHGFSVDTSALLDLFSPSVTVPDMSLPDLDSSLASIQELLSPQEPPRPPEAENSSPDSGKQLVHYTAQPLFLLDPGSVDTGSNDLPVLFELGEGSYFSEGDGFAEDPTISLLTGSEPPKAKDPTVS
Chain of Paired box protein Pax-6 (Homo sapiens) (P26367 whole entry, looked up): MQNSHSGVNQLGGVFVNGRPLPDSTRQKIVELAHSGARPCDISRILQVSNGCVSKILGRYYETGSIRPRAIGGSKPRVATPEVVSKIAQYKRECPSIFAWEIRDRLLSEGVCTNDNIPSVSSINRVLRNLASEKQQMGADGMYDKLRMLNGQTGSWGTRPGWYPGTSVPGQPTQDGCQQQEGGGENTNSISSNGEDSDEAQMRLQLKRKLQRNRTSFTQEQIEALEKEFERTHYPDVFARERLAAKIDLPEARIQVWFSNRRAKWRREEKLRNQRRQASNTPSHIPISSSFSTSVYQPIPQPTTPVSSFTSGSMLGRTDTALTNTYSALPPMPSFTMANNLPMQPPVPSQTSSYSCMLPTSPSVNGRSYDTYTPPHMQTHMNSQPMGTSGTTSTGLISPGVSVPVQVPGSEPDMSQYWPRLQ
Chain of Hepatocyte nuclear factor 6 (Homo sapiens) (Q9UBC0 whole entry, looked up, the tested form may be a part): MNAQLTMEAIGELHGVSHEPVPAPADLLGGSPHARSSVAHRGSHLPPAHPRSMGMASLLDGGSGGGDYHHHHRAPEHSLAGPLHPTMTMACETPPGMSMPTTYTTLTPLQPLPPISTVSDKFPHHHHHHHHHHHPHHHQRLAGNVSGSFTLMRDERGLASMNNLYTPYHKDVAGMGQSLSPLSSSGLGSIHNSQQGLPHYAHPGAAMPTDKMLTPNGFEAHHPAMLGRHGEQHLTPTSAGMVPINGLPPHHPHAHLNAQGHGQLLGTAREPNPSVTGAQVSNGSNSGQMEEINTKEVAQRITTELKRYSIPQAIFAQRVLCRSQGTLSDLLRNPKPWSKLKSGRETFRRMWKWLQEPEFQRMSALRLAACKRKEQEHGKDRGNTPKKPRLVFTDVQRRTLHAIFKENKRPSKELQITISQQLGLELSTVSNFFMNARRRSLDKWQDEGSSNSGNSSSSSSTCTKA
Chain of Transcription factor Sp1 (Homo sapiens) (P08047 whole entry, looked up): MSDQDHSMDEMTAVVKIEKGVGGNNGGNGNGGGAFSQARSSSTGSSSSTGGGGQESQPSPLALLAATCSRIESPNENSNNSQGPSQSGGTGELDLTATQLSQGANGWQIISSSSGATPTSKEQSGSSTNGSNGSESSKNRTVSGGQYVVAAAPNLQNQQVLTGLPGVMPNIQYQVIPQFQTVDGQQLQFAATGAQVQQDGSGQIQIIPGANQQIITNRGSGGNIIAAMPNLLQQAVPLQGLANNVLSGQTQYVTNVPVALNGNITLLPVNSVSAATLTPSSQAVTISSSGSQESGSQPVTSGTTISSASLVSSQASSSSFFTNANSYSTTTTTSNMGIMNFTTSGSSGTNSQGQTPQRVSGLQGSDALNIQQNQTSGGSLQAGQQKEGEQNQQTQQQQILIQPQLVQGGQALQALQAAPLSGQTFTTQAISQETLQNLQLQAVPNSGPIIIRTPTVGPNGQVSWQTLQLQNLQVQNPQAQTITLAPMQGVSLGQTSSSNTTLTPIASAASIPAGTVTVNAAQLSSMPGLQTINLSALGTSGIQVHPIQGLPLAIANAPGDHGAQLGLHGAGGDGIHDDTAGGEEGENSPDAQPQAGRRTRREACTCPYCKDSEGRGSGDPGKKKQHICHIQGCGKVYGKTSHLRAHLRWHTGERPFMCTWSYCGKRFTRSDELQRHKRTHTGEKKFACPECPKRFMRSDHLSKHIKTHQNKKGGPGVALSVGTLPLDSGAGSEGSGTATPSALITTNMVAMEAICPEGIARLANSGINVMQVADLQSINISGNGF
Chain of Signal transducer and activator of transcription 3 (Homo sapiens) (P40763 whole entry, looked up): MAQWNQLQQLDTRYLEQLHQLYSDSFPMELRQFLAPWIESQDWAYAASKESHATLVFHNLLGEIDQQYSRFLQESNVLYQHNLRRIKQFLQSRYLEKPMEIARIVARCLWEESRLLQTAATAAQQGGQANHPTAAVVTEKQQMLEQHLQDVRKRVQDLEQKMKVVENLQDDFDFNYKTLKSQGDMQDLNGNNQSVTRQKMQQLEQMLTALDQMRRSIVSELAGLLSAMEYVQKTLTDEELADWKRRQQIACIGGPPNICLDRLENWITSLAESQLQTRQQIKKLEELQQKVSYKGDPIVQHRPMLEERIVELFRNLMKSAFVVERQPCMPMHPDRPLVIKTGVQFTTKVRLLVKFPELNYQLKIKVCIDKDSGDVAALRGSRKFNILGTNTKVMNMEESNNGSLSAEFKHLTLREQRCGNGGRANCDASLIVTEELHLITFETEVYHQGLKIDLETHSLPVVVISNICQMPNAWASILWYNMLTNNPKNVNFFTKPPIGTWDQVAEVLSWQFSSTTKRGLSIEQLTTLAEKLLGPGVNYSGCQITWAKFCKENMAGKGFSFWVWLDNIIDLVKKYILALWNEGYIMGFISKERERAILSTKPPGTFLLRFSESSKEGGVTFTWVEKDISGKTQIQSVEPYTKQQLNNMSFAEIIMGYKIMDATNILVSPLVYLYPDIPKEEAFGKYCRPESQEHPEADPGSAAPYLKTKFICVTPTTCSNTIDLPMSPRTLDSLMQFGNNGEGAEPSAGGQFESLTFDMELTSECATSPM
Chain of Bile acid receptor (Homo sapiens) (Q96RI1 whole entry, looked up): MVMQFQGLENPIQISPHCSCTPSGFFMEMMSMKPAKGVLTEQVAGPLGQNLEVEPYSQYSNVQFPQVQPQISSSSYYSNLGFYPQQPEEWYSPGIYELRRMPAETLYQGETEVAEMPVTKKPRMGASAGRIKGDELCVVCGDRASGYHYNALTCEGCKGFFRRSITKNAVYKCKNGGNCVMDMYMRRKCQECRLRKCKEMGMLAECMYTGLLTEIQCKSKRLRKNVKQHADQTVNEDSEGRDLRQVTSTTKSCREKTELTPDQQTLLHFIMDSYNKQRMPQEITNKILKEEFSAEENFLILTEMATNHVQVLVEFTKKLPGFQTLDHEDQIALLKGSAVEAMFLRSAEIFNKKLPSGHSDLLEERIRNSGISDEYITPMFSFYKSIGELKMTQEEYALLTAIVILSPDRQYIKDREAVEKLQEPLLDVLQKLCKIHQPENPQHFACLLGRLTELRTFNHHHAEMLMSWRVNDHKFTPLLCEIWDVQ

For `CCCCOCC(C)OCC(C)O` (stereo not drawn), the result in assay [1], in [2], in assay [3], in assay [4], in assay [5] and in assay [6] was inactive. Moreover, the result in assay [7], in assay [8], in assay [9], in assay [10], in [11] and in assay [12] was inactive. In addition, the result in assay [13], in assay [14], in [15], in assay [16], in assay [17] and in assay [18] was inactive.
With `CCOC(=O)C(=O)OCC`, the call in [1], in [19], in assay [20], in assay [3], in [4] and in assay [5] was inactive. Moreover, the result in [6], in assay [7], in assay [8], in [9], in [10] and in assay [11] was inactive. Further, the outcome in assay [12], in assay [13], in assay [14], in [15], in assay [16] and in assay [18] was inactive.
As for `[Cu+]`, the compound was called inactive in assay [1], in [19], in assay [20], in assay [3], in assay [4] and in assay [5]. The call in [6], in [7], in assay [10], in assay [11], in assay [14] and in [15] was inactive. Besides, the compound was classed as inactive in [16] and in assay [18]. The AC50 in assay [8] is 1.09 µM (active).
For the compound `CCCCOCCOCCO`, the compound was called inactive in assay [1], in assay [19], in [20], in assay [3], in assay [4] and in [5]. In addition, the result in assay [6], in assay [7], in assay [8], in assay [10], in assay [11] and in assay [13] was inactive. Moreover, the outcome in [14], in assay [15], in assay [16], in assay [17] and in [18] was inactive.

These data come from PubChem BioAssay (EPA / NIEHS).
